TexasRed fluor: alters Texas Red total fluorescence, flagging assay interference; TRb/SRC2 Texas Red total fluorescence interference; Potency, µM (series often up to 106 µM); hit rate 0.29% among 280,000; active = well fitted curve in either direction with a large enough effect; inconclusive = small, poorly fitted or top-dose-only effect
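Flags fluorescent or light-absorbing compounds by total fluorescence, S + 2P, at 555 nm excitation and 632 nm emission. Mixture: 20 nM Texas Red SRC2 peptide, 0.6 uM human TRb LBD, 1 uM T3, 5% DMSO; compound exposure 5 h at ambient temperature.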
Tau fluor counter: counter-screen for tau fibril formation inhibitors. tau K18 P301L Alexa594 fluorescence, heparin fibrillization. Potency, µM (doses to about 57.7 µM). hit rate 0.93% among 280,000. AID 1463; also: nearly all actives have a fitted effect of over 55% in size
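Human K18 P301L tau (15 uM unlabeled plus 0.24 uM Alexa 594-labeled, final) in 100 mM sodium acetate pH 7 was mixed with compound and 20 uM heparin and incubated 6 hr at 37 C.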
TRb-SRC2 inh: inhibitors of human thyroid hormone receptor beta-SRC2 interaction | TRbeta-SRC2 peptide binding, fluorescence polarization; receptor liganded with 1 µM T3 | Potency, µM (doses to about 106 µM), usual class: inhibitors | hit rate 0.065% among 280,000 | AID 1469; also: nearly all actives have a fitted effect of over 50% in size
Target sequence (P10828 whole entry, looked up): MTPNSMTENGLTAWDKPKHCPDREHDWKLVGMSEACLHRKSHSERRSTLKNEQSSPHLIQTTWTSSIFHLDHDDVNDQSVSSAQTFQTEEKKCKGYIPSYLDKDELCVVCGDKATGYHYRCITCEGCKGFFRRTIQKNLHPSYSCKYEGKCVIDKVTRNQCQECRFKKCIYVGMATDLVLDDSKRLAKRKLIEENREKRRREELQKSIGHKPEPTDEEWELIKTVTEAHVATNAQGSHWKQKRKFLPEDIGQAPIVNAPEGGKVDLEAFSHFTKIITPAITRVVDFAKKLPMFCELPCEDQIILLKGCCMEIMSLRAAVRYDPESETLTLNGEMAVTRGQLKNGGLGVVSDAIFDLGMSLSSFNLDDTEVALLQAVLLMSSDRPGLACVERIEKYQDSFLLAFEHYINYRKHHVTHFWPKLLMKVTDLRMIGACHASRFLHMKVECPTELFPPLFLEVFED
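TRb LBD 0.6 uM + Texas Red SRC2 peptide 20 nM, 1 uM T3, Tris buffer w/ 5% DMSO; compound pinned, 5 h RT; FP read ex 555/em 632; normalized to unbound and bound controls.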
PNC inhibitor: inhibitors of perinucleolar compartment assembly | activity change (PNC), negative = inhibition, % at 10 µM | PC3M PTB-GFP, PNC prevalence imaging, 16 h; stronger effect = lower value | hit rate 3.1% among 140,000;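 active = readout at or below -70, meaning at least 70% loss of cells showing the perinucleolar compartment, a nuclear body marking cancer cells; inconclusive = readout between -30 and a set limit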
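Read-out is percentage of cells bearing a perinucleolar compartment, from automated 20x imaging of fixed, Hoechst-stained PC3M PTB-GFP cells. Cells were seeded 4 h, then exposed 16 h to compound (23 nl of library stock) in duplicate plates.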
Tau FP inhib: blocks human tau fibril formation measured by polarization; K18 P301L tau heparin fibrillization, Alexa594 FP, 6 h; Potency, µM (series often up to 57.7 µM), usual class: inhibitors; hit rate 0.39% among 280,000; P10636; also: nearly all actives have a fitted effect of over 55% in size
Target sequence (P10636 561-689 P618L limits assumed): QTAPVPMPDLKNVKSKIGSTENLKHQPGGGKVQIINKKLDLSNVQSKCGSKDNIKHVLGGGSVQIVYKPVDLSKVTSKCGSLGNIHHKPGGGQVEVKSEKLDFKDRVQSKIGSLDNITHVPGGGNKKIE
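Human tau K18 […] P301L fragment, 15 uM unlabeled plus 0.24 uM Alexa 594-labeled tau (final), with compound and 20 uM heparin in 100 mM sodium acetate pH 7; 6 hr at 37 C, then Alexa 594 FP read.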
Tau fibril ThT: tau fibrillization inhibition (ThT binding) | hit rate 2.1% among 270,000 | recombinant tau K18 P301L, heparin-induced fibrillization, ThT fluorescence | Potency, µM (titrated, usually from 57.4 µM), actives largely listed as inhibitors | P10636; also: nearly all actives have a fitted effect of over 55% in size
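K18 P301L tau (15 uM + 0.24 uM Alexa 594-tagged), heparin 20 uM, NaOAc pH 7, 6 h 37 C; ThT 30 uM, 1 h RT, ex 450/em 510 nm.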
Tau TEM fibril: Inhibits human tau fibrillization; shares compounds with Tau fibril ThT; recombinant tau K18 P301L fibrillization, TEM grading; stronger effect = higher value; fibril grade (0 = clumped fibrils, 4 = only tiny pieces) (no concentration beside the values); hit rate 70% among 45;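 active = compounds whose electron micrographs showed tau fibrils broken into shorter filaments or fragments, graded high on fibril breakup; inconclusive = micrographs gave an unclear fibril picture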
tau fibril sed: inhibitors of human tau fibrillization, sedimentation test; shares compounds with Tau fibril ThT; recombinant tau K18 P301L (four-repeat tau fragment), sedimentation SDS-PAGE densitometry; inhibition, % at 100 µM; hit rate 50% among 110; AID 1720; in the data active = inhibition above about 40%; inconclusive = no clear call, values can overlap the other calls; inactive = below about 18%
A number is an active result; . = inactive; ? = inconclusive; / = not tested or not shown; ! = repeats disagree; [ ] = dose if it differs, or a comment. A selection: hits, their analogues and other compounds. The true share with any hit is near 4.6%. Unless noted, calls follow the shape of the dose curve; as a rule, active = well fitted curve in the direction sought with a large enough effect; inconclusive = small, poorly fitted or top-dose-only effect, or another doubt; inactive = no such curve, though single readings can be large; an effect the other way counts as inactive or inconclusive.

SMILES	TexasRed fluor	Tau fluor counter	TRb-SRC2 inh	PNC inhibitor	Tau FP inhib	Tau fibril ThT	tau fibril sed	others
CCOC(=O)c1nn(-c2ccccc2)c(=O)c2c(N)scc12	.	?	.	.	?	8.9µM	73	Tau TEM fibril=2
Nc1cc(-c2ccccc2)c[nH]c1=O	/	/	/	/	/	/	65	Tau TEM fibril=?
Cc1ccc(Cl)c(OCC(O)CN(CCO)CCO)c1 (stereo not given)	.	.	.	.	.	.	/
Cc1nn(-c2ccccc2)c(N)c1N=O	.	.	.	/	.	.	/
CCOC(=O)c1nn(-c2ccccc2)c(=O)c2c(NC(C)=O)scc12	.	.	.	/	.	.	.
NC(=O)c1nn(-c2ccccc2)c(=O)c2c(N)scc12	/	/	/	/	/	/	89
CC(=O)c1ccc(S(=O)(=O)N2CCn3cccc3C2c2ccc(C)cc2)cc1 (stereo not given)	.	.	.	/	.	.	/
C=C1CCN([C@H](C(=O)OCc2ccc(C)cc2)C(C)C)S(=O)(=O)c2ccccc21	.	.	.	/	.	.	/
CN(c1ccccc1)S(=O)(=O)c1nnc(NC(=O)COc2ccccc2)s1	.	?	.	/	?	?	?
Nc1nn(-c2ccccc2)c(=O)c2c(N)scc12	/	/	/	/	/	/	86
COc1ccc2c(c1)c(CC(=O)N1CCOCC1)c(C)n2C(=O)c1ccc(Cl)cc1	.	.	.	/	.	.	.
COc1cccc(CNc2cccc3cccnc23)c1O	.	?	.	-94	?	28µM	?	Tau TEM fibril=2
CCCCN(CCCC)S(=O)(=O)c1ccc(NC(=O)c2ccc([N+](=O)[O-])cc2Cl)cc1	.	?	.	?	?	.	/
CCOC(=O)C1CCCN(c2c(NCC3CCCO3)c(=O)c2=O)C1 (stereo not given)	.	.	.	.	.	.	/
O=S(=O)(c1ccc(NC(=S)N/N=C/c2ccc(N3CCOCC3)cc2)cc1)N1CCOCC1	.	?	.	.	.	?	.
NC[C@@H](O)c1ccc(O)c(O)c1	?	.	.	/	?	?	.
COC(=O)c1ccccc1NC(=O)CSc1nc2sc3c(c2c(=O)[nH]1)CCCC3	.	?	.	/	14µM	7.9µM	58	Tau TEM fibril=2
O=C(NCc1ccco1)C1CC2CCC1C2 (stereo not given)	.	.	.	.	.	.	/
CCN=C1S/C(=C\c2cn(C(C)=O)nc2-c2ccccc2)C(=O)N1CC	.	.	.	.	.	.	/
O=[N+]([O-])c1ccc(COc2cccc(CNc3ccc(F)cc3)c2)cc1	.	?	.	?	.	?	/
O=S1(=O)C=CC(Nc2cccc(Cl)c2)C1 (stereo not given)	.	.	.	?	.	.	/
CCOC(=O)C1=C(CSc2nc(CC)c(C)cc2C#N)OC(N)=C(C#N)C1c1ccc(OC)cc1 (stereo not given)	.	.	.	.	.	.	/
NC[C@H](O)c1ccc(O)c(O)c1	.	?	.	/	6.3µM!	4µM!	75	Tau TEM fibril=3
O=C(Cc1ccccc1)Nc1sc2c(c1C(=O)Nc1ccc(Cl)cc1)CCCC2	.	.	.	/	?	8.9µM	61	Tau TEM fibril=2
CCOC(=O)c1c(NC(=O)c2nc3n(n2)C(C(F)F)CC(C)N3)sc2c1CCCC2 (stereo not given)	.	.	.	.	.	?	/
SMILES	TexasRed fluor	Tau fluor counter	TRb-SRC2 inh	PNC inhibitor	Tau FP inhib	Tau fibril ThT	tau fibril sed	others
COC(=O)CSc1nc2ccc(NC(=O)CSc3nnnn3Cc3ccccc3)cc2s1	.	?	.	?	?	?	.
Nc1scc2c(C(=O)N3CCOCC3)nn(-c3ccccc3)c(=O)c12	/	/	/	/	/	/	89
COc1ccc(NC(=O)C2CCN(S(=O)(=O)c3c(C)noc3/C=C/c3cccs3)CC2)cc1Cl	.	.	.	/	16µM	.	.
Cc1ccc(CNC(=O)c2cnn3c(C)c(Cc4c(F)cccc4Cl)c(C)nc23)cc1	.	.	.	/	.	.	/
CC1=NN(/C(=N\c2nnc(C)s2)Nc2ccccc2)[C@H](c2cccc3ccccc23)S1	.	.	.	?	.	.	/
O=C(Nc1nnc(S(=O)(=O)Nc2ccccc2)s1)C1CCCCC1	.	?	.	/	.	?	.
COc1ccc(C)cc1NC(=O)Cc1ccc(NC(=O)N2CCCCc3ccccc32)cc1	.	.	.	/	.	.	/
Nc1scc2c(CO)nn(-c3ccccc3)c(=O)c12	/	/	/	/	/	/	81
Nc1cc(-c2ccncc2)c[nH]c1=O	.	?	?	?	2µM	1.4µM	61	Tau TEM fibril=3
Cc1ccc2cccc(N=Cc3c(C)[nH]n(-c4ccccc4)c3=O)c2n1	.	?	.	.	.	?	/
COc1ccccc1CCNC(=O)CSc1ccc(-c2cccs2)nn1	.	.	.	/	.	?	/
CCCNC(=O)CCC(NS(=O)(=O)c1ccc(C)cc1)C(=O)NCCC (stereo not given)	.	.	.	.	.	.	/
O=C(NCc1cccnc1)C1CCN(S(=O)(=O)c2cccs2)CC1	.	4.5µM[quencher]	.	.	?	4µM	.
